Hit rate of the full screen: of about 360,000 compounds, about 3,700 (1%) were called active. Cut-off read from the data, not from the text of the source: active = activation above about 30%; inactive = the rest. The sample as a whole holds a higher share of actives than the screen did.
Target: D(1A) dopamine receptor (Homo sapiens) (UniProt P21728)
Assay: Allosteric Agonists of the Human D1 Dopamine Receptor: qHTS; note: 0% is about no effect
Settings: HEK293 T-REx D1 cells, calcium flux, agonist mode; at 2 µM; hits give high values
In short: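 Tetracycline-induced HEK293 TREx D1 cells, force-coupled to calcium signalling, were dye-loaded with a no-wash calcium kit. Compound was pin-added after a 10 s baseline. Fluorescence was read kinetically at 1 cycle/s for 180 s, with calcium rises flagged as agonism.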

Chain of D(1A) dopamine receptor (Homo sapiens) (P21728 whole entry, looked up): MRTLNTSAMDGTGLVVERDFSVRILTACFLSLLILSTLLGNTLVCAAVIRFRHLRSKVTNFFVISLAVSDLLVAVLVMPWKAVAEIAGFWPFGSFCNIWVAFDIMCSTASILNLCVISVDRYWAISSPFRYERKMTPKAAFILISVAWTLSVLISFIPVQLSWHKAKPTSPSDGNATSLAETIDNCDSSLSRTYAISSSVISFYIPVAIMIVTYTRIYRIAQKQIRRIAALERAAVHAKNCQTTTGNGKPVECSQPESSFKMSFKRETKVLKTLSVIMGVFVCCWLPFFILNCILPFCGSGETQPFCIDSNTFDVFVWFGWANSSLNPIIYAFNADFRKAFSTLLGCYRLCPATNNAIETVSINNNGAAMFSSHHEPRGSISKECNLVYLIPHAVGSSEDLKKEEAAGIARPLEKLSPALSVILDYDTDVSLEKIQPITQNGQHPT

Compound | activation
Cc1ccc(C)c(N2C(=O)N(Cc3c(F)cccc3Cl)c3ccccc3S2(=O)=O)c1 | 5.6% (inactive)
O=C(NCCCO)c1nn(-c2ccc(Cl)cc2)nc1CO | -0.511% (inactive)
O=C(NC1CCCC1)c1cc(-c2ccccc2)on1 | 0.117% (inactive)
CCOC(=O)CC1COCCN1C(=O)c1cc(COc2ccc(F)c(F)c2)on1 (centres undefined) | 43.4% (active)
CC(=O)c1ccc(OCC(O)CN2CCN(S(=O)(=O)c3cccc(Br)c3)CC2)cc1 (centres undefined) | 0.785% (inactive)
CCOc1ccc(NC(=O)CC2C(=O)N(c3cccc(OC)c3)C(=O)N2C2CCCCC2)cc1 (centres undefined) | 2.76% (inactive)
COc1ccc(CCn2cc3c(c2-c2ccc(Br)cc2)c(=O)n(C)c(=O)n3C)cc1OC | 0.633% (inactive)
O=c1n(Cc2cccc(C(F)(F)F)c2)c2ccccc2c2nc(-c3ccccc3)nn12 | 5.18% (inactive)
O=C(/C=C/c1ccccc1)Nc1cc(-c2nc3cc(Cl)ccc3o2)ccc1Cl | -1.26% (inactive)
Cc1nc(SCCOc2ccc(Cl)cc2)[nH]c(=O)c1Cc1ccccc1 | -1.18% (inactive)
COc1cccc(N2CCN(C(=O)CCCCCn3c(=O)[nH]c4ccccc4c3=O)CC2)c1 | 3.15% (inactive)
Cc1ccc(C)c(N2CCN(Cc3nnc(-c4ccccc4)o3)CC2)c1 | 6.92% (inactive)
CCSC1=NCCN1C(=O)c1ccc(S(=O)(=O)N(CC)CC)cc1 | 1.17% (inactive)
O=C(CCCN=C1NS(=O)(=O)c2ccccc21)OCC(=O)c1ccc(F)c(F)c1 | 68.2% (active)
COc1ccccc1CNC(=O)c1ccc(CS(=O)c2ccccc2Cl)o1 (centres undefined) | 6.51% (inactive)
CSc1ccc(CCNC(=O)c2ccc3c(c2)nc2n3CCOC2)cc1 | 0.926% (inactive)
CCOC(=O)c1oc2ccc(S(=O)(=O)n3nc(-c4ccccc4OC)cc3N)cc2c1C | 4.93% (inactive)
CCCn1nc(C(=O)N2CCCc3ccccc32)c2ccccc2c1=O | 0.113% (inactive)
CCOC(=O)c1ccc(NC(=O)CSc2nc3c([nH]c4ccccc43)c(=O)n2C)cc1 | 0.658% (inactive)
COc1cccc(CNc2nccn(-c3ccc(OC)c(OC)c3)c2=O)c1 | 1.78% (inactive)
Cc1ccc(-c2noc(CSc3nnc(-c4ccc(Cl)cc4)n3C)n2)cc1 | -2.32% (inactive)
Cc1cccc(NC(=O)c2cc3c(C)nn(-c4ccccc4)c3s2)c1 | 2.46% (inactive)
CN(C)CCCn1c(-c2ccc(Cl)cc2)csc1=Nc1ccccc1 | 39% (active)
CCCCCCc1cc2cc(-c3nnc(-c4ccccc4)o3)c(=O)oc2cc1O | 297% (active)
